Assay [1] can be described thus: HIF-2a driven luciferase blockers, single dose – luminescence, 786-0 RCC cells, confirmation (AID 651580;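 active = mean inhibition across four replicates of at least 40 percent at the single tested concentration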). The settings on record: HIF-2a luciferase reporter luminescence, overnight, at 18.8 µM, stronger effect = higher value.
Assay [2] can be described thus: HIF-1a luciferase reporter signal reduction – MiaPaCa-2 cells, single concentration, counter-screen for HIF-2a inhibitor project, confirmation (AID 651589;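 active = mean inhibition of the reporter signal across four replicates at the single tested dose of 50% or more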). Particulars: MiaPaCa-2 HIF-1a luciferase reporter, desferoxamine, overnight; at 18.8 µM; stronger effect = higher value. (In general: In a reporter assay the amount or activity of a reporter protein is the signal.)
Assay [3] in a line: NFkB reporter suppression in cystic fibrosis bronchial cells – cell-based, uHTS hits, panel, cytotoxicity readout, dose response (AID 624344). The settings on record: CF bronchial epithelial cells, PAF-induced NFkB reporter inhibition, with PAF, run 1; at 79 µM (top of the series) unless noted.
Test in assay [4]: as above
The settings on record: CF bronchial epithelial cells, PAF-induced NFkB reporter inhibition, with PAF, run 2; at 79 µM (top of the series) unless noted.

Assay [5] deals with Tumor necrosis factor receptor superfamily member 10B (Homo sapiens) (UniProt O14763). Kind of assay: viability loss of caspase-8 NB7 cells with TRAIL – with/without TRAIL, luminescence panel, confirmation (AID 651596). The settings on record: NB7 neuroblastoma + caspase-8, TRAIL sensitization, NB7 Caspase-8, with TRAIL, mean of runs, at 10 µM, stronger effect = higher value.
Chain of Tumor necrosis factor receptor superfamily member 10B (Homo sapiens) (O14763 whole entry, looked up): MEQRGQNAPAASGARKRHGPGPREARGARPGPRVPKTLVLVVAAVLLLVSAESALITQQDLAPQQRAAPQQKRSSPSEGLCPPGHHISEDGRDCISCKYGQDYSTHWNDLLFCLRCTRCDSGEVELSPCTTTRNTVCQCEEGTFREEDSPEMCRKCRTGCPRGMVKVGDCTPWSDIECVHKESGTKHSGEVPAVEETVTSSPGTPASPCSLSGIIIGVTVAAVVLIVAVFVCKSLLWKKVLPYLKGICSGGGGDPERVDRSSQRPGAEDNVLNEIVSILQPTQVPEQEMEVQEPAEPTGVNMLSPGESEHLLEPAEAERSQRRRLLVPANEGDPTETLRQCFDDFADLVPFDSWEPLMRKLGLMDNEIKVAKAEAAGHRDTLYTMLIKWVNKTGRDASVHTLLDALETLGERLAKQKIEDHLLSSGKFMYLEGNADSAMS
Test in assay [6]: as above
Particulars: NB7 neuroblastoma + caspase-8, without TRAIL, NB7 Caspase-8, without TRAIL, mean of runs, at 10 µM.

In assay [7] the target is Tumor necrosis factor receptor superfamily member 10B (Homo sapiens) (UniProt O14763). Kind of assay: compound enhancement of TRAIL-induced cell killing – NB7 cells plus caspase-8, luminescence, panel, dose response (AID 652002). The settings on record: NB7 neuroblastoma +caspase-8, TRAIL sensitization, luminescence viability, NB7+Caspase-8, with TRAIL, run 1; at 12.5 µM (top of the series).

Assay [8] shares this target. The assay is described as above. The settings on record: NB7 neuroblastoma +caspase-8, TRAIL sensitization, luminescence viability, NB7+Caspase-8, with TRAIL, run 2; at 12.5 µM (top of the series).
Test in assay [9]: as above
Particulars: NB7 neuroblastoma +caspase-8, no TRAIL, compound-alone cytotoxicity counter-screen, luminescence viability, NB7+Caspase-8, run 1; at 12.5 µM (top of the series) unless noted.

Test in assay [10]: as above
Particulars: NB7 neuroblastoma +caspase-8, no TRAIL, compound-alone cytotoxicity counter-screen, luminescence viability, NB7+Caspase-8, run 2; at 12.5 µM (top of the series) unless noted. A general note: Counterscreens check selectivity or assay interference.

The values below come from PubChem BioAssay.

The other results are listed elsewhere or left out. The source made the active and inactive calls. Rule as the data show it, unless noted: active = activity above about 50%; inactive = the rest.

In the case of `Cc1ccc(-c2noc(CNC(=O)c3ccoc3C)n2)cc1`, the values for the inhibition in assay [1] and in assay [2] were 0.91% (inactive) and -16.7% (inactive), respectively.

Take `CCCSC(=S)NC1CCS(=O)(=O)C1` (stereo unspecified): the inhibition (as a rule, the relative decrease from the control value, in per cent) in [1] was 14.6% (inactive); in [2] it was 68.5% (active).

Consider `N#C/C(=C/c1cccc([N+](=O)[O-])c1)c1nnc2n1CCCCC2`, for which the inhibition in [1] is 23.5% (inactive); in assay [2] it was 11.7% (inactive).

On to `CC(C)C[C@@H](N)c1nnc(SCC(=O)c2ccc(Cl)cc2)o1`, for which the inhibition in assay [1] is 80% (active); in [2], -10.2% (inactive).

Take `CC(C)C[C@@H](CN1CCCC1CN1C(=S)NC[C@@H]1Cc1ccc(O)cc1)N1C[C@H](Cc2ccc(O)cc2)N(CC2CCCCCC2)C1=S` (stereo partly specified): the inhibition in [3] came out at 116%; in [4], 101%. Besides, the activity in [5] came out at 18.3%; in assay [6] it was 52%.

On to `O=Nc1ccc(NO)c2ccccc12`, for which the values for the inhibition in assay [3] and in [4] were 77.1% [at 39.5 µM] and 48.9%, respectively. Further, the results for the activity in assay [5] and in assay [6] were 79.8% and 47.2%, respectively. The activity, % sensitization in [7] stood at 19%; in assay [8], 40.7%; in [9], 39.7%; in [10], 31.2%.

On to `CCC(C)(C)c1ccc(Oc2ccc(NC(=O)COC(=O)C3=COCCO3)cc2)cc1`, for which the inhibition is 97.8% (active) in assay [1] and 92.9% (active) in assay [2].

Consider `CCN1CCN(CCNC(=O)c2ccc3c(c2)NC(=O)/C(=C\c2cccc(Cl)c2)S3)CC1`, for which the inhibition is -18.3% (inactive) in [1] and 108% (active) in assay [2].

For the molecule `COc1ccc2[nH]cc(C(=O)CCl)c2c1`, the inhibition was found to be 96.8% in assay [3] and 99.6% in assay [4]. For the same molecule, the activity in assay [5] came out at 99.1%; in assay [6], 99.2%.

For `COc1ccc(N(Cc2cc(=O)[nH]c3ccccc23)C(=O)CCl)cc1`, the figures for the inhibition in [3] and in assay [4] were 92.3% and 88.4%, respectively. The figures for the activity in assay [5] and in assay [6] were 99.3% and 99.5%, respectively.

`Clc1ccc(Cn2ncc3c(N4CCN(c5ccccc5)CC4)ncnc32)cc1`: the inhibition in assay [3] was determined as 109%; in assay [4], 94.9%. The activity in [5] was 69.5%; in [6], 66.8%.

In the case of `O=[N+]([O-])/C=C/c1ccc2c(ccn2Cc2ccccc2)c1`, the inhibition was 45.4% (active) in [1] and 104% (active) in [2].

Take `CC[C@@H]1Cc2cc(O)ccc2C2=C1c1ccc(O)cc1C[C@H]2CC`: the inhibition in assay [1] is 54.5% (active); in assay [2], 104% (active).

Consider `N#CC(C#N)=C1SC(=Nc2ccccc2)C(=Nc2ccccc2)N1c1ccccc1`, for which the inhibition in assay [3] is 98.5%; in [4], 99.1%. Further, the values for the activity in assay [5] and in assay [6] were 92.6% and 83.6%, respectively.

As to `CCOC(=O)C(=Cc1ccccc1OC)C(=O)OCC`, the results for the inhibition in [1] and in [2] were 57.5% (active) and 75.7% (active), respectively.

On to `CCOc1ccccc1NC(=O)c1nc(S(=O)(=O)Cc2ccccc2)ncc1Cl`, for which the inhibition in assay [3] came to 78%; in [4] it was 83.5%. Moreover, the activity in assay [5] was found to be 79.4%; in assay [6], 99.5%.

For `O=S(=O)([N-]c1nc2ccccc2nc1-[n+]1ccc(Cc2ccccc2)cc1)c1ccc(Br)s1`, the inhibition is -48.2% (inactive) in assay [1] and 79.1% (active) in assay [2].

Regarding `O=C(Nc1ccc2ccccc2c1)c1ccccc1O`, the inhibition in [3] came to 102%; in [4], 90.4%. Also, the activity in [5] was 64.2%; in assay [6], 52.8%.

Regarding `COc1ccc(C(=O)/C=C/c2ccc(-c3ccccc3)cc2)cc1CSCC(=O)O`, the inhibition was -10.7% (inactive) in assay [1] and 62.4% (active) in assay [2].

Take `COc1ccc(-c2oc3ncnc(NCCCO)c3c2-c2ccc(OC)cc2)cc1`: the figures for the inhibition in assay [1] and in assay [2] were 37.9% (inactive) and 82.4% (active), respectively.

For the molecule `COc1cc2c(cc1O)C(SC)=NC(C)(C)C2`, the inhibition in [1] is 2.51% (inactive); in assay [2], 66.5% (active).

Regarding `O=C(Nc1ccccc1)c1nnsc1S(=O)(=O)c1ccc(Cl)cc1`, the inhibition in [1] was 47.1% (active); in assay [2], -5.15% (inactive).

Consider `CS(=O)(=O)N(Cc1ccc(Cl)cc1)c1ccc(C(=O)NCCSCc2ccco2)cc1`, for which the inhibition in [1] was -0.82% (inactive); in assay [2], 45.5% (inactive).

Consider `CCOc1ccc(CNC(=O)C2CCCN(c3nnc(C)c4c(C)n(-c5ccccc5)nc34)C2)cc1` (stereo unspecified), for which the inhibition is 6.1% (inactive) in assay [1] and -3.66% (inactive) in assay [2].

On to `CCS(=O)(=O)c1ncc(Cl)c(C(=O)Nc2ccccc2OC)n1`, for which the inhibition in [3] amounted to 95.8%; in assay [4], 86%. For the same molecule, the activity was determined as 98.4% in assay [5] and 99% in assay [6].

On to `CCOc1cc(/C=C(/C#N)c2ccc(Cl)cc2)cc(Cl)c1OCC(=O)O`, for which the inhibition was 98.1% (active) in assay [1] and 91.2% (active) in assay [2].

Regarding `CCOC(=O)c1sc(NC(=O)c2cccc(S(=O)(=O)N3CCc4ccccc43)c2)c(C#N)c1C`, the inhibition in [3] came to 79.6%; in assay [4], 80.5%. Further, the activity in assay [5] was found to be 53.4%; in [6], 41.3%. Moreover, the activity, % sensitization is 29.7% in assay [7], -18% in assay [8], 1.22% in assay [9] and -10% in [10].

As to `Cc1ccccc1C(=O)Nc1nnc(SCC(=O)NCc2ccco2)s1`, the activity in assay [5] amounted to 61.1%; in assay [6] it was 58.2%.

As to `Cc1ccc2c(c1)N=C(c1ccccc1)CC(C(Cl)Cl)=N2`, the activity in assay [5] came out at 29.4%; in [6] it was 18%.

On to `COc1cccc(C(=O)/C=C/Nc2cccc(O)c2)c1`, for which the activity in [5] amounted to 86%; in [6], 71.5%.

In the case of `CCOC(=O)c1nn(-c2ccc3c(c2)CCN3C(C)=O)cc1O`, the values for the activity in [5] and in [6] were 47% and 47.6%, respectively.

Turning to `CC(OC(=O)c1ccc(S(C)(=O)=O)c([N+](=O)[O-])c1)C(=O)NC1C2CC3CC(C2)CC1C3` (stereo unspecified), the activity in assay [5] turned out to be 77.8%; in assay [6], 97.9%.

As for `COC(=O)c1ccccc1NC(=O)c1cc(-c2ccc(O)cc2)on1`, the values for the activity in [5] and in assay [6] were 15.1% and 27.9%, respectively.

For `CC(NC(=O)CCl)c1ccc(Cl)c(Cl)c1` (stereo unspecified), the activity was 51% in [5] and 81.5% in [6].
